From PubChem BioAssay
Several values for one entry are separate records, joined by “and”; a condition that tells them apart may be missing. Equal values may be shown once. Activity calls are given as the source filed them. Rule as the data show it, unless noted: active = parasite load remaining mostly below about 12% (no sharp cut-off); inactive = mostly above about 10%.

Assays:
[1] = P. berghei load reduction in hepatocytes – cell-based, HepG2, luciferase luminescence, HepG2 viability, primary screen (AID 624349);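 also: 100% = mean of DMSO negative control wells on the same plate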; details: P. berghei liver stage in HepG2, luciferase luminescence, concentration not given here; parasite load remaining: stronger effect = lower value; viability: measured here: HepG2 viability without parasites
[2] = Wnt pathway potentiators raising nuclear beta-catenin – imaging, WNT3A-conditioned medium, mouse C2C12, NPC library, primary screen (AID 1117326; in the data active = nuclear beta-catenin stimulation mostly above about 4.2%, no sharp cut-off; inactive = mostly below about 10%; also: reference of the scale not given here); details: stronger effect = higher value
[3] = stimulators of insulin release from INS-1E, primary screen, cell-based, 5 mM glucose, NPC library (AID 1117329;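 active = compound raises insulin release from rat beta cells at 5 mM glucose, no numeric limit stated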; also: reference of the scale not given here); details: rat INS-1E insulin secretion, at 10 µM, stronger effect = higher value
[4] = growth inhibition of GSK3B-pretreated HCT116 cells – cell-based, CellTiter-Glo, 0.2 to 20 µM (AID 1117336;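 active = compounds lowering colon cancer cell viability after pretreatment blocking the GSK3B kinase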); details: HCT116 viability after GSK3B inhibitor, at 20 µM, stronger effect = higher value
[5] = inhibition of endothelial tube formation, primary screen, imaging, VEGF stimulated, CD31 staining, tube area, NPC library (AID 1117340;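 active = compound that reduces growth-factor-driven endothelial tube area in a mixed cell culture, no cutoff stated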); details: VEGF-stimulated ADSC/ECFC co-culture, at 10 µM, stronger effect = higher value
[6] = GLP1 release stimulators, primary, NCI-H716, NPC library (AID 1117341;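 active = compound raises GLP1 secretion from the human gut endocrine cells, with no numeric limit stated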; also: reference of the scale not given here); details: NCI-H716 cells, at 10 µM, stronger effect = higher value
[7] = HCT116 colon cancer cell growth inhibition, primary screen, CellTiter-Glo luminescence, NPC library (AID 1117342;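 active = compounds that lower survival of HCT116 colon cancer cells in the luminescence readout, no numeric limit stated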); details: at 20 µM (top of the series)
[8] = reduced SW480 viability measured with CellTiter-Glo, NPC library, primary (AID 1117343;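 active = compounds that lower viability of the colon cancer cells in the luminescence readout, with no numeric limit stated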); details: CellTiter-Glo luminescence; at 20 µM (top of the series)
[9] = NPC library primary testing for decreased DLD-1 cell viability via CellTiter-Glo (AID 1117346;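 active = compounds that lower survival of DLD-1 colon cancer cells in the luminescence readout, no cutoff given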); details: DLD-1 viability, CellTiter-Glo luminescence; at 20 µM (top of the series)
[10] = target: 6-phosphogluconate dehydrogenase, decarboxylating (Homo sapiens) (UniProt P52209); assay: inhibition of human phosphogluconate dehydrogenase – biochemical, recombinant enzyme, NADPH absorbance, primary screen (AID 1159550;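 active = at least 20% inhibition of 6-phosphogluconate dehydrogenase activity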); details: recombinant 6PGD, NADPH absorbance 341 nm; at 10 µM; stronger effect = higher value
Chain of 6-phosphogluconate dehydrogenase, decarboxylating (Homo sapiens) (P52209 whole entry, looked up): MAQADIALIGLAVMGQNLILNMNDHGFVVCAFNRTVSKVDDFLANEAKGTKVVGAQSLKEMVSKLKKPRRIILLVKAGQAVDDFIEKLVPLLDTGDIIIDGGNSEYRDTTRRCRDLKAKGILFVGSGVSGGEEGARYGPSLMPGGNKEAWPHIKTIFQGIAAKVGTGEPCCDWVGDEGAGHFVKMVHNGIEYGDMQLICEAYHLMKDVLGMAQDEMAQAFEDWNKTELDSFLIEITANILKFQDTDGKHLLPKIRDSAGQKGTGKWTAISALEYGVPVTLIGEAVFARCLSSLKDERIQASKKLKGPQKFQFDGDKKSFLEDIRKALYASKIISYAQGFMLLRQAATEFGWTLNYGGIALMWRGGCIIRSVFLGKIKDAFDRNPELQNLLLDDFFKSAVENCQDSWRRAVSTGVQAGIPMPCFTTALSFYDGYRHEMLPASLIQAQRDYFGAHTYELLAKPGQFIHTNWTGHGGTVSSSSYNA

| Compound | parasite load remaining [1] | viability [1] | nuclear beta-catenin stimulation ([2]; at 10 µM) | nuclear beta-catenin stimulation ([2]; stimulation, at 2 µM) | insulin secretion stimulation [3] | viability decrease [4] | tube area decrease [5] | GLP1 secretion stimulation [6] | inhibition of viability [7] | viability decrease (inhibition) [8] | viability decrease (inhibition) [9] | inhibition [10] |
| --- | --- | --- | --- | --- | --- | --- | --- | --- | --- | --- | --- | --- |
| Cc1cc(CC(=O)O)n(C)c1C(=O)c1ccc(Cl)cc1 | 103% (inactive) and 101% (inactive) and 54.3% (inactive) | 94.3% and 67.7% and 106% | -0.6% (inactive) | 1.7% | 2.6% (inactive) | -27.2% (inactive) | 15.1% (inactive) | -1.1% (inactive) | 1.13% (inactive) | 14.7% (inactive) | -17.6% (inactive) | -4.85% (inactive) |
| Cc1cc(C)cc(OCC2CNC(=O)O2)c1 (stereo not drawn) | 135% (inactive) and 58.1% (inactive) | 90% and 111% | -0.1% (inactive) | 0.2% | -0.5% (inactive) | 4.3% (inactive) | 12.5% (inactive) | -1.5% (inactive) | 3.1% (inactive) | 13.1% (inactive) | 6% (inactive) | 3.16% (inactive) |
| COc1ccc(C2C(=O)c3ccccc3C2=O)cc1 | 126% (inactive) and 58.9% (inactive) | 68.9% and 89% | 1.8% (inactive) | 1.4% | 0.7% (inactive) | 48.4% (inactive) | -33.4% (inactive) | -6% (inactive) | 35.2% (inactive) | 22.1% (inactive) | 11% (inactive) | -16% (inactive) |
| CCCCOC(=O)c1ccc(N)cc1 | 111% (inactive) and 65.2% (inactive) | 96.4% and 75.1% and 101% | -0.2% (inactive) | 1% | 0.4% (inactive) | 27.7% (inactive) | 20.7% (inactive) | 0.1% (inactive) | -21.1% (inactive) | 118% (active) | 59.9% (active) | -3.52% (inactive) |
| CC(Cc1cccc(C(F)(F)F)c1)NCCOC(=O)c1ccccc1 (stereo not drawn) | 112% (inactive) and 111% (inactive) and 72.4% (inactive) | 102% and 77% and 73.5% | 2.3% (inactive) | 3.6% | 3% (inactive) | -38.7% (inactive) | 0.6% (inactive) | 2.6% (inactive) | 18.1% (inactive) | 51.4% (active) | 28.7% (inactive) | 16.1% (inactive) |
| O=C(OCC(O)CO)c1ccccc1Nc1ccnc2cc(Cl)ccc12 (stereo not drawn) | 9.85% (inactive) and 91.3% (inactive) and 74.6% (inactive) | 47.1% and 73.6% and 92% | 3.1% (inactive) | -0.3% | 6.1% (inactive) | 53.3% (active) | -3.6% (inactive) | -2.3% (inactive) | 38.5% (inactive) | 53.8% (active) | 6.3% (inactive) | 11.2% (inactive) |
| O=c1cc[nH]c(=S)[nH]1 | 64% (inactive) | 87.2% | -0.3% (inactive) | 1.5% | -0.7% (inactive) | -5.7% (inactive) | 11.6% (inactive) | -6.9% (inactive) | 1.83% (inactive) | -9.6% (inactive) | -8.5% (inactive) | 13.5% (inactive) |
| C=CCc1ccc(O)c(OC)c1 | 91.2% (inactive) and 49.1% (inactive) | 77.2% and 96.4% | 1.1% (inactive) | 4.6% | 4.7% (inactive) | 22.5% (inactive) | -3.7% (inactive) | 2.4% (inactive) | 3.77% (inactive) | -11.7% (inactive) | -4.6% (inactive) | -3.83% (inactive) |
| CN1CCCN=C1COC(=O)C(O)(c1ccccc1)C1CCCCC1 (stereo not drawn) | 69.1% (inactive) and 57.9% (inactive) | 80.4% and 101% | 3% (inactive) | 1.9% | 16.3% (inactive) | -83% (inactive) | -29% (inactive) | 4.8% (inactive) | 19.6% (inactive) | 67.3% (active) | 33.9% (inactive) | 6.35% (inactive) |
| C[C@@](Cc1ccc(O)c(O)c1)(NN)C(=O)O | 47.3% (inactive) | 129% | -1.9% (inactive) | -0.3% | 0.3% (inactive) | 48.3% (inactive) | -3.9% (inactive) | -1.3% (inactive) | 27.4% (inactive) | 88.8% (active) | 11.7% (inactive) | -4.83% (inactive) |
| COc1ccc(C(=O)c2ccccc2)c(O)c1 | 175% (inactive) and 149% (inactive) and 68.3% (inactive) | 96.8% and 72.8% and 91.5% | 1.5% (inactive) | 1% | -2.9% (inactive) | -5.25% (inactive) | 6.3% (inactive) | 0.5% (inactive) | 14.4% (inactive) | 3.3% (inactive) | -0.05% (inactive) | -7.36% (inactive) |
| COc1c2occc2c(OC)c2c(=O)cc(C)oc12 | 32.5% (inactive) and 95.1% (inactive) | 48.9% and 88.8% | 2.2% (inactive) | 0.4% | 0.7% (inactive) | -6.4% (inactive) | 21.8% (inactive) | 5.9% (inactive) | -7.6% (inactive) | 21.5% (inactive) | -0.4% (inactive) | 1.04% (inactive) |
| O=C(Cn1ccnc1[N+](=O)[O-])NCCO | 107% (inactive) and 46.8% (inactive) | 103% and 102% | -1.8% (inactive) | 0.3% | 2.3% (inactive) | -1.8% (inactive) | 2.6% (inactive) | -2.9% (inactive) | 19.2% (inactive) | 6.3% (inactive) | -0.6% (inactive) | -6.85% (inactive) |
| Cc1cc2cc3c(C)cc(=O)oc3c(C)c2o1 | 179% (inactive) and 284% (inactive) and 171% (inactive) | 95.9% and 75.4% and 91.9% | 2.9% (inactive) | 0.1% | -0.7% (inactive) | -8.2% (inactive) | 1.6% (inactive) | 0.5% (inactive) | 19.9% (inactive) | 35.5% (inactive) | -2.3% (inactive) | -18.4% (inactive) |
| Nc1cc(-c2ccncc2)c[nH]c1=O | 103% (inactive) | 98.5% | 0.5% (inactive) | 1.7% | 0.4% (inactive) | -33.1% (inactive) | -25.6% (inactive) | 0% (inactive) | -3.67% (inactive) | 15% (inactive) | -7.5% (inactive) | -7.06% (inactive) |
| CC(C)(Oc1ccc(Cl)cc1)C(=O)O | 91.8% (inactive) and 94% (inactive) | 98.7% and 75.8% | 1.8% (inactive) | 2.1% | -2.3% (inactive) | -12.6% (inactive) | -2.8% (inactive) | 4.6% (inactive) | 13.2% (inactive) | 12.2% (inactive) | -5.25% (inactive) | -17.2% (inactive) |
| O=C(O)c1ccccc1O | 90.3% (inactive) and 39.7% (inactive) | 79.5% and 93.6% | 0.5% (inactive) | -0.8% | -0.3% (inactive) | 7.5% (inactive) | 5.9% (inactive) | 6% (inactive) | 10.8% (inactive) | -3.3% (inactive) | -1.7% (inactive) | 1.06% (inactive) |
| Cc1ccc(C(=O)C(C)CN2CCCCC2)cc1 (stereo not drawn) | 97.6% (inactive) | 70.5% | 1.5% (inactive) | 4.3% | 0.3% (inactive) | -13.7% (inactive) | -6.9% (inactive) | 4.8% (inactive) | 0.13% (inactive) | 2.3% (inactive) | -3.8% (inactive) | 7.71% (inactive) |
| CC1(C)O[C@@H]2C[C@H]3[C@@H]4C[C@H](F)C5=CC(=O)CC[C@]5(C)[C@H]4[C@@H](O)C[C@]3(C)[C@]2(C(=O)CO)O1 | 156% (inactive) | 105% | -1.9% (inactive) | 4% | 6.1% (inactive) | 0.8% (inactive) | -40.9% (inactive) | 1.2% (inactive) | 0.1% (inactive) | -2.1% (inactive) | -16.6% (inactive) | 8.44% (inactive) |
| O=C(O)CCCC[C@@H]1SC[C@@H]2NC(=O)N[C@@H]21 | 125% (inactive) and 81.9% (inactive) | 117% and 77.7% | 0.3% (inactive) | 1.3% | -0.9% (inactive) | -1.65% (inactive) | -24.1% (inactive) | 1.6% (inactive) | -15% (inactive) | 33.7% (inactive) | 4.5% (inactive) | 12.7% (inactive) |
| CCCCOc1ccc(OCCCN2CCOCC2)cc1 | 92% (inactive) and 117% (inactive) and 30.7% (inactive) | 109% and 67.4% and 85.2% | 1.4% (inactive) | 0.4% | 0.6% (inactive) | -10.8% (inactive) | 15.4% (inactive) | -1.7% (inactive) | 24.8% (inactive) | 46.8% (inactive) | 22.7% (inactive) | -17.9% (inactive) |
| C[C@]12CCC(=O)C=C1C=C[C@@H]1[C@@H]2CC[C@@]2(C)[C@H]1CC[C@@]21CCC(=O)O1 | 17.5% (inactive) | 73% | 2.7% (inactive) | 1.9% | -2.6% (inactive) | 22.8% (inactive) | 9% (inactive) | 3.3% (inactive) | 33.6% (inactive) | 60.5% (active) | 11.5% (inactive) | -1.14% (inactive) |
| Nc1ncnc2c1ncn2[C@@H]1O[C@H](COP(=O)(O)O)[C@@H](O)[C@H]1O | 75.5% (inactive) and 87.1% (inactive) | 125% and 81% | 2.4% (inactive) | 3.8% | 0.05% (inactive) | -14.7% (inactive) | -5.6% (inactive) | 4% (inactive) | -14.3% (inactive) | 73.2% (active) | -4.1% (inactive) | -8.33% (inactive) |
| O=C(O)CCC(=O)Nc1ccc(S(=O)(=O)Nc2nccs2)cc1 | 92.2% (inactive) and 146% (inactive) and 21.3% (inactive) | 97.3% and 69.1% and 82.2% | -0.6% (inactive) | 0.6% | -2.6% (inactive) | -3.7% (inactive) | 21% (inactive) | -5.7% (inactive) | 2% (inactive) | 40.3% (inactive) | 9.45% (inactive) | -5.92% (inactive) |
